Experimental data reported in PubChem BioAssay (NCATS).
Records with an inconclusive call do not appear. Calls of active or inactive are those of the source. Unless noted, calls come from the whole dose curve.

Experiments:
[1] = qHTS for Inhibitors of the Functional Ribonucleoprotein Complex (vRNP) of Lassa (LASV) Arenavirus: LASV Primary Screen - GLuc reporter signal (AID 1347082; calls by dose curve; tested in HEK293 reporter line; note: nearly all actives have a fitted effect of over 60% in size)
[2] = qHTS for Inhibitors of the Functional Ribonucleoprotein Complex (vRNP) of Lassa (LASV) Arenavirus: Viability assay - alamar blue signal for LASV Primary Screen (AID 1347083; calls by dose curve; tested in HEK293 reporter line; note: nearly all actives have a fitted effect of over 80% in size)
[3] = qHTS for Inhibitors of the Functional Ribonucleoprotein Complex (vRNP) of Lymphocytic Choriomeningitis Arenaviruses (LCMV): Viability assay - alamar blue signal for LCMV Primary Screen (AID 1347085; calls by dose curve; tested in HEK293 reporter line; note: nearly all actives have a fitted effect of over 80% in size)
[4] = molecular target: Nucleoprotein (Lymphocytic choriomeningitis virus (strain Armstrong)) (UniProt P09992); test: qHTS for Inhibitors of the Functional Ribonucleoprotein Complex (vRNP) of Lymphocytic Choriomeningitis Arenaviruses (LCMV): LCMV Primary Screen - GLuc reporter signal (AID 1347086); note: nearly all actives have a fitted effect of over 70% in size
Nucleoprotein (Lymphocytic choriomeningitis virus (strain Armstrong)), sequence (P09992 whole entry, looked up): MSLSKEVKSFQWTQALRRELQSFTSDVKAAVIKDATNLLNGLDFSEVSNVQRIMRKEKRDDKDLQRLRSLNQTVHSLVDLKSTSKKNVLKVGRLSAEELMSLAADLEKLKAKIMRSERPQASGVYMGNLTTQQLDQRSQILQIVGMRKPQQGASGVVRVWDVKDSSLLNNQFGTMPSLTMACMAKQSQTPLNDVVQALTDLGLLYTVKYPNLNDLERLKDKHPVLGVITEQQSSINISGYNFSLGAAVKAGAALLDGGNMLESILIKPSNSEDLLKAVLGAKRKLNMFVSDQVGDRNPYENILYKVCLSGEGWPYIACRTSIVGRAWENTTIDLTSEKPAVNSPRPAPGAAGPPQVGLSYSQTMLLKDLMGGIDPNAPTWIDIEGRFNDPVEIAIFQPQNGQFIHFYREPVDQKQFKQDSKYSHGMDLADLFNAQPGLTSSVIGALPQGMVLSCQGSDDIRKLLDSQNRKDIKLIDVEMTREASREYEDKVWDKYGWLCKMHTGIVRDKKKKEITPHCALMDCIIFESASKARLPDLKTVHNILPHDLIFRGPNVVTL

Measured: Potency
Note: series mostly up to about 57 µM.

CCCCc1nc(Cl)c(CO)n1Cc1ccc(-c2ccccc2-c2nn[nH]n2)cc1
inactive: all assays above

Cc1cn([C@H]2C=C[C@@H](CO)O2)c(=O)[nH]c1=O
inactive: all assays above

O=C1NC(=O)C(c2ccccc2)(c2ccccc2)N1
inactive: all assays above

Cc1onc(-c2ccccc2Cl)c1C(=O)N[C@@H]1C(=O)N2[C@@H]1SC(C)(C)[C@@H]2C(=O)O
inactive: all assays above

CC1(C)S[C@@H]2[C@H](NC(=O)C(C(=O)O)c3ccccc3)C(=O)N2[C@H]1C(=O)O (stereo partly drawn)
inactive: all assays above

Oc1cn2c(n1)Nc1ccc(Cl)c(Cl)c1C2
inactive: all assays above

O=P(O)(O)C(O)(Cc1cccnc1)P(=O)(O)O
inactive: all assays above

CNCCCC1c2ccccc2C=Cc2ccccc21
inactive: all assays above

OC(Cn1cncn1)(Cn1cncn1)c1ccc(F)cc1F
inactive: all assays above

COc1cc2nc(N3CCN(C(=O)C4COc5ccccc5O4)CC3)nc(N)c2cc1OC (stereo not drawn)
inactive: all assays above

CC(=O)SC[C@@H](C)C(=O)N1CCC[C@H]1C(=O)N[C@@H](Cc1ccccc1)C(=O)O
inactive: all assays above

Nc1ccc(O)c(C(=O)O)c1
inactive: all assays above

CCC1C(=O)OCC1Cc1cncn1C (stereo not drawn)
inactive: all assays above

CCOc1ccccc1OCCN[C@H](C)Cc1ccc(OC)c(S(N)(=O)=O)c1
inactive: all assays above

CN(C)CCOC(C)(c1ccccc1)c1ccccn1 (stereo not drawn)
inactive: all assays above

COc1ccccc1Oc1c(NS(=O)(=O)c2ccc(C(C)(C)C)cc2)nc(-c2ncccn2)nc1OCCO
inactive: all assays above

O=C(CCCN1CCC(O)(c2ccc(Cl)cc2)CC1)c1ccc(F)cc1
inactive: all assays above

O=C1CCc2ccc(OCCCCN3CCN(c4cccc(Cl)c4Cl)CC3)cc2N1
inactive: all assays above

Nc1nnc(-c2cccc(Cl)c2Cl)c(N)n1
inactive: all assays above

Cc1oncc1C(=O)Nc1ccc(C(F)(F)F)cc1
inactive: all assays above

COc1cc2nc(N3CCN(C(=O)c4ccco4)CC3)nc(N)c2cc1OC
inactive: all assays above

CN1C(=O)CC(C)(c2ccccc2)C1=O (stereo not drawn)
inactive: all assays above

O[C@@H](CNC[C@H](O)[C@H]1CCc2cc(F)ccc2O1)[C@@H]1CCc2cc(F)ccc2O1
inactive: all assays above

CC(C)NCC(O)COc1cccc2[nH]ccc12 (stereo not drawn)
inactive: all assays above

CCN(CCO)CCCC(C)Nc1ccnc2cc(Cl)ccc12 (stereo not drawn)
inactive: all assays above

CN(C)CCOC(c1ccc(Cl)cc1)c1ccccn1 (stereo not drawn)
inactive: all assays above

COC(=O)N[C@H](C(=O)N[C@@H](Cc1ccccc1)[C@@H](O)CN(Cc1ccc(-c2ccccn2)cc1)NC(=O)[C@@H](NC(=O)OC)C(C)(C)C)C(C)(C)C
inactive: all assays above

CN1CCN(CCCN2c3ccccc3Sc3ccc(Cl)cc32)CC1
inactive: all assays above

Cn1cnc2c(F)c(Nc3ccc(Br)cc3Cl)c(C(=O)NOCCO)cc21
inactive: all assays above

COc1nc(N)nc2c1ncn2[C@@H]1O[C@H](CO)[C@@H](O)[C@@H]1O
inactive: all assays above

Cc1c(OCC(F)(F)F)ccnc1CS(=O)c1nc2ccccc2[nH]1 (stereo not drawn)
inactive: all assays above

C[C@@H](NCCCc1cccc(C(F)(F)F)c1)c1cccc2ccccc12
inactive: all assays above
